Reference: paper PMC5540273 (PLoS ONE, 2017)

Columns and labels:
Details in all cases: concentration: 1 μM, replicates: in singlicate; n = 1
[1] = system: EPHA3
[2] = system: EPHA4
[3] = system: EPHA5
[4] = system: EPHA6
[5] = system: EPHA7
[6] = system: EPHA8
[7] = system: EPHB1
[8] = system: EPHB2
[9] = system: EPHB3
[10] = system: EPHB4
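Further: KINOMEscan kinase panel screen.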

| SMILES | %Inh [1] [%] | %Inh [2] [%] | %Inh [3] [%] | %Inh [4] [%] | %Inh [5] [%] | %Inh [6] [%] | %Inh [7] [%] | %Inh [8] [%] | %Inh [9] [%] | %Inh [10] [%] |
| --- | --- | --- | --- | --- | --- | --- | --- | --- | --- | --- |
| Fc1ccc(-c2ncn(CCCN3CCOCC3)c2-c2ccccn2)cc1 [SB-211742] | 0 | 8 | 0 | 0 | 0 | 9 | 20 | 0 | 20 | 28 |
| c1ccc(-c2cc(-c3c[nH]nc3-c3ccccn3)ccn2)cc1 [GW576604] | 15 | 0 | 0 | 0 | 0 | 0 | 20 | 0 | 0 | 7 |
| COc1cc2c(cc1OC[C@@H](O)CO)ncc1c3ccc(C#N)cc3[nH]c21 | 0 | 8 | 11 | 10 | 0 | 0 | 0 | 0 | 14 | 4 |
| Cl.Nc1ncnc2occ(-c3ccc(NC(=O)Nc4cc(C(F)(F)F)ccc4F)cc3)c12 [SB-707548] | 76 | 93.9 | 91.5 | 99.3 | 98.9 | 99.7 | 96 | 94.4 | 94.7 | 96 |
| CCCCCc1nc2c(N)ncnc2n1CCCCC [SKF-97255] | 0 | 10 | 0 | 5 | 0 | 0 | 5 | 0 | 5 | 0 |
